High-throughput results as filed in PubChem.
An excerpt weighted towards active compounds, which were near 10% of everything screened.
JMJD2A Tudor inh: qHTS Assay for Inhibitors of JMJD2A-Tudor Domain; Lysine-specific demethylase 4A (Homo sapiens), O75164; AlphaScreen JMJD2A-Tudor / H3K4me3 peptide binding; Potency, µM (highest dose often 114 µM), for the others: top-dose activity change, negative = inhibition, most hits filed as inhibitors; 4.4% of 390,000 active; AID 504339, 2011; note: % is set by controls: 0 for no effect and ±100 for the full control effect; nearly all actives have a fitted effect of over 50% in size
Target sequence (O75164 whole entry, looked up, the tested form may be a part): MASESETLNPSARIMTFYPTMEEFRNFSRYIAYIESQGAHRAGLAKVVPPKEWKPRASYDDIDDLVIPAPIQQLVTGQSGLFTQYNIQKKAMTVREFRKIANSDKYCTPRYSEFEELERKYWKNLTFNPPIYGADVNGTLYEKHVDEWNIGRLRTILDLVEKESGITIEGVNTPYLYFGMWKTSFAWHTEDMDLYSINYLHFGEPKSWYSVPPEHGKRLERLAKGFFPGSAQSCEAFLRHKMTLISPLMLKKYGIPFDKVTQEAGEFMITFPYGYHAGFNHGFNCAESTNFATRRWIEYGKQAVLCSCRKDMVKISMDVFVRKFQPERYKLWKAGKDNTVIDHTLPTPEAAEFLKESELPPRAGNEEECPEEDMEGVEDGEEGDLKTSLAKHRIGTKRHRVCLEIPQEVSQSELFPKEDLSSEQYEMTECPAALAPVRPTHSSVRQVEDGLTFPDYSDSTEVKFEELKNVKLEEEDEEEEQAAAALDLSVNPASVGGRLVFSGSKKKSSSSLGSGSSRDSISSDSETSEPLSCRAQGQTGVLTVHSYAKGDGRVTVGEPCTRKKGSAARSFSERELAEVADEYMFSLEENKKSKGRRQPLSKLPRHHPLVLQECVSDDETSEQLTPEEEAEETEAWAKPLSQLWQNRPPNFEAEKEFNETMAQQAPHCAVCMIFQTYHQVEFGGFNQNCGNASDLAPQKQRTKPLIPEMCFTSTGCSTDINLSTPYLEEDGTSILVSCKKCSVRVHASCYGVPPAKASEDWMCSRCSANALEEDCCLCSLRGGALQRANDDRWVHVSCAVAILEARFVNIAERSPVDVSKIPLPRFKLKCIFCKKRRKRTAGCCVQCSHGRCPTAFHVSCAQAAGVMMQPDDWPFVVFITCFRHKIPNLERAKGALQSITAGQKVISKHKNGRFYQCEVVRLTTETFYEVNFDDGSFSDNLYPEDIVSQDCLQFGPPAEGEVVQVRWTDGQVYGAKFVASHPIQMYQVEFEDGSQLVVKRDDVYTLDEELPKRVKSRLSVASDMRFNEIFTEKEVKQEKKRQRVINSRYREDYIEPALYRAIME
G9a block: qHTS Assay for Inhibitors of Histone Lysine Methyltransferase G9a. G9a H3K9 monomethylation, AlphaScreen, 2 h. Potency, µM (top dose mostly 102 µM), inactives show at the top dose activity, negative = inhibition, usual class: inhibitors. 8.8% of 350,000 active. AID 504332, 2011; note: % is set by controls: 0 for no effect and ±100 for the full control effect; nearly all actives have a fitted effect of over 75% in size
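Methyltransferase reactions run at room temperature for 2 h (20 nM enzyme, 500 nM biotin-H3K9 peptide, 20 uM SAM) after a 15 min compound preincubation; product detected by AlphaScreen beads and anti-H3K9me1 antibody.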
GLS inhibitor: qHTS for Inhibitors of Glutaminase (GLS) | Glutaminase kidney isoform, mitochondrial (Homo sapiens), O94925 | GLS enzymatic activity, qHTS titration | Potency, µM (doses to about 45.5 µM), without a hit: top-dose activity change, negative = inhibition, most hits filed as inhibitors | 0.21% of 410,000 active | AID 624170, 2012; note: % is set by controls: 0 for no effect and ±100 for the full control effect
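hKGA in 45 mM KH2PO4 (pH 8.2), 0.02% Tween-20 with compound, then 1mM L-Glutamine (stock as added) plus glutamate oxidase/HRP/Amplex red coupling mix. Fluorescence read initially and after 30 min at RT; signal change reflects glutamate formation.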
HP1b chromo inh: HTS for Inhibitors of HP1-beta Chromodomain Interactions with Methylated Histone Tails; AlphaScreen HP1-beta / biotin-H3K9me3 peptide binding; Chromobox protein homolog 1 (Homo sapiens), P83916; AID 540317, 2011; 0.56% of 390,000 active; Potency, µM (doses to about 114 µM), for inactives: top-dose activity change, negative = inhibition, most hits filed as inhibitors; note: nearly all actives have a fitted effect of over 70% in size
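AlphaScreen: HP1-beta (50 nM) preformed 30 min with biotin-H3(1-18)K9me3 peptide (50 nM) in PBS pH 7.4, 0.01% Tween-20. Compound added for 30 min at RT, then streptavidin donor/nickel chelate acceptor beads (10 ug/mL) for 30 min.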
BAZ2B block: qHTS Assay for Inhibitors of BAZ2B; Potency, µM (doses to about 114 µM), for inactives: top-dose activity change, negative = inhibition, actives largely listed as inhibitors; Bromodomain adjacent to zinc finger domain protein 2B (Homo sapiens), Q9UIF8; AlphaScreen BAZ2B-H3K14Ac peptide displacement; 4.4% of 360,000 active; note: % is set by controls: 0 for no effect and ±100 for the full control effect; nearly all actives have a fitted effect of over 60% in size
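In this displacement format the biotinylated H3(5-23) peptide acetylated at Lys14 serves as ligand at 50 nM, with BAZ2B at 50 nM in PBS pH 7.4 containing 0.01% Tween-20. Donor and acceptor beads are 10 ug/mL final.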
The depositor's hits bear a star; ? = inconclusive; · = not tested or not shown; [ ] = another dose, or the depositor's remark. Calls come from the whole dose curve; as a rule, active = well fitted curve in the direction sought with a large enough effect; inconclusive = small, poorly fitted or top-dose-only effect, or another doubt; inactive = no such curve, though single readings can be large; an effect the other way counts as inactive or inconclusive. Potency is the fitted concentration of half-maximal effect.

SMILES | JMJD2A Tudor inh | G9a block | GLS inhibitor | HP1b chromo inh | BAZ2B block
O=C(C1CC(c2ccccc2O)=NO1)N1CCCCC1 (centres undefined) | 89µM* | ? | -15% | -4% | ?
COc1ccc(-c2nc(CNC(=O)Nc3ccccc3)c(C)o2)cc1 | -4% | 13%[59 µM] | 3% | 33% | -24%
CCC(CO)Oc1cc(NCc2ccc(OC)cc2)c2ncn(C(C)C)c2c1 (centres undefined) | -36% | -4%[0.501 µM] | 24% | -7% | ?
O=C1C(=Cc2cccn2-c2ccccc2)C(=O)c2ccccc21 | -29% | 3.5µM* | 1% | -11% | ?
COc1ccc(C(=O)c2coc(-c3ccccc3C(=O)O)c2C(=O)O)cc1 | -18% | 14%[59 µM] | 16% | 22% | 2%
CCc1cccc(CC)c1NC(=O)CN1CCc2cc(OC)c(OC)cc2C1 | · | 71µM* | · | · | 50µM*
O=C(O)CC12CC3CC(C1)CC(n1ncc(NCC4CCCO4)c(Cl)c1=O)(C3)C2 (centres undefined) | -17% | 56µM* | 2% | 28% | -13%
CCn1c(CC(=O)Nc2ccccc2F)nnc1SCC(=O)NC1=NCCS1 | · | · | -1% | · | ·
CN(C)c1ccc(CC(=O)N2CCCCC2c2cc(C(=O)Nc3cccc4c3CCCC4)no2)cc1 (centres undefined) | · | · | 0% | · | ·
O=C(NCCc1csc(-c2cccnc2)n1)c1ccc(Br)o1 | -18% | 20µM* | -1% | 56% | 2%
Cc1ccc(-n2c3nc(=O)n(C)c(=O)c-3cc3ccccc32)c(C)c1 | -21% | 1%[59 µM] | 1% | 25% | ·
COc1ccc(OC)c(C2NC(=O)c3sc(=S)n(-c4ccccc4)c3N2)c1 (centres undefined) | -31% | 4µM* | 2% | 14% | ?
C=C1c2cccc(O)c2C(=O)C2C(=O)[C@]3(O)C(=O)C(C(N)=O)C(=O)[C@@H](N(C)C)[C@@H]3[C@@H](O)[C@H]12 (some centres undefined) | 3.2µM* | · | 8.9µM* | ? | ·
C/C(=N\Nc1ccccn1)c1ccc(S(=O)(=O)NCc2ccco2)cc1 | -30%[57.1 µM] | -14%[59 µM] | 12% | ? | 50µM*
COc1ccc(NC(=O)CS(=O)(=O)c2cn(CC(=O)N3CCOCC3)c3ccccc23)cc1OC | -22% | 35µM* | -4% | 33% | 1%
CCOC(=O)c1c(-c2ccc(Br)cc2)csc1NC(=O)c1ccc(C(C)(C)C)cc1 | -3% | -1%[59 µM] | 2% | 47% | 2%
Cc1cccc(COCC(Cc2ccccc2)N2CCN(C(=O)c3ccc(Cl)c(Cl)c3)CCC2=O)c1 (centres undefined) | -30% | -21% | 0% | 22% | -8%
COC(=O)c1cc(NC2(c3ccccc3)C(=O)c3ccccc3C2=O)cc(C(=O)OC)c1 | -31% | -36%[59 µM] | -8% | 20% | -27%
COc1cccc(=O)c2c(C)n(-c3cc(C)cc(C)c3)c(C)c12 | ? | ? | -3% | -12% | ?
c1ccc2c(c1)nc(NCCN1CCOCC1)c1nncn12 | -8% | 50µM* | -6% | 39% | 12%
CN(Cc1cccc(Cl)c1Cl)C(=O)CCNC(=O)c1ccco1 | -15% | · | -14% | 25% | ·
CCN1CCN(c2cc(C)c3cc(NC(=O)c4cccc(Cl)c4)ccc3n2)CC1 | ? | -35%[59 µM] | 2% | -4% | -2%
O=[N+]([O-])c1cccc(C=Nc2cccc3ccccc23)c1O | ? | · | 19% | 3% | ?
COc1cc(CN2CCN(C(=O)c3ccc(-c4ccccc4)cc3)CC2)cc(OC)c1OC | 7.9µM* | · | -3% | ? | 15%
CCN1CCn2c3c(c4cc(C)ccc42)CCCC31 (centres undefined) | ? | 20µM* | 19% | ? | ?
SMILES | JMJD2A Tudor inh | G9a block | GLS inhibitor | HP1b chromo inh | BAZ2B block
COc1ccc(-c2nc(C#N)c(NCc3ccc(C)cc3)o2)cc1OC | -8% | -25%[59 µM] | 4% | 27% | -7%
CC1(C)Cc2cccc(OCC(=O)N3CCN(S(=O)(=O)c4ccc(F)cc4)CC3)c2O1 | -8% | -7%[2.33 µM] | 4% | 25% | 3%
Cc1cccc(-n2c(C)cc(/C=C3\NC(=O)NC3=O)c2C)c1 | -27% | 45µM* | -16% | -3% | ?
O=C1C=C(c2ccc(-c3ccccc3)cc2)C[C@@H](c2ccc3c(c2)OCO3)C1 | -11% | 5%[0.501 µM] | -8% | 33% | 2%
O=C(NNC(=S)NC(=O)c1ccco1)c1ccc(NC(=O)c2ccccc2)cc1 | 12%[11.4 µM] | ? | -6% | 35% | ·
CCn1c(COc2ccc(=O)n(-c3ccccc3)n2)n[nH]c1=S | 20µM* | 25µM* | 7% | 40% | -2%
CNc1ccccc1C(C)(C)c1cc(-c2cccc([N+](=O)[O-])c2)no1 | ? | 32µM* | -5% | -22% | ?
CCOC(=O)C1(CCOC)CCN(Cc2cnc(-c3cccc(C)c3)nc2)CC1 | -27% | 45µM* | 0% | 29% | -1%
Cn1c(O)c(N=NC(=S)Nc2ccccc2F)c2cc(S(=O)(=O)N3CCOCC3)ccc21 | ? | 32µM* | 14% | -4% | 4%
CC1CCN(C(=O)CCC(=O)Nc2nnc(C(F)(F)F)s2)CC1 | 3% | -3%[59 µM] | -1% | 48% | -3%
CCOc1ccccc1NC1=C(Cl)C(=O)N(Cc2ccccc2)C1=O | -15%[11.4 µM] | 5%[12.7 µM] | -1% | -32% | ?
CCOc1ccc(CNC(=O)Cn2cc3c(n2)-c2c(oc(C(=O)N4CCOCC4)c2C)CC3)cc1 | 56µM* | ? | -12% | 27% | ?
O=C1C=CC(=O)N1Cc1ccccc1 | 25µM* | 1.8µM* | -16% | ? | ?
COc1cc(NC(=S)NCCO)c(OC)cc1Cl | -5% | · | -12% | ? | -8%
COc1ccccc1N=c1oc2cc(O)ccc2cc1C(=O)NCC1CCCO1 (centres undefined) | -20% | 23%[59 µM] | 3% | 18% | -9%
CCC(C)n1c(=N)c(C#N)cc2c(=O)n3cc(C)ccc3nc21 (centres undefined) | -16% | 29% | -4% | 42% | -21%
O=C(NCCc1ccc(O)c(O)c1)C1COc2ccccc2O1 (centres undefined) | 18µM* | 2.2µM* | ? | 35µM* | -13%
C=CCn1c(SCc2nc3ccccc3c(=O)[nH]2)nc2ccccc2c1=O | -16% | 7.9µM* | 8% | 23% | 4%
CCCCn1c(=O)n(-c2cc(OC)ccc2OC)c(=O)c2c3c(sc21)CN(C(C)=O)CC3 | -1% | 11%[59 µM] | -16% | 25% | -2%
Cc1cc2c(ncn2Cc2ccccc2)c(N)c1C | ? | ? | -23% | -26% | 71µM*
Cc1cc(NS(=O)(=O)c2ccc(Nc3nc(-c4ccc(C)c(C)c4)cs3)cc2)no1 | 56µM* | ? | 10% | -37% | ?
Cn1c(=O)c2cc(NC(=S)NC3CCCCC3)ccc2n1-c1ccccc1 | · | · | 22% | · | ·
Nc1nc(SCn2nnc3ccccc3c2=O)n[nH]1 | -10% | 50µM* | 8% | 19% | -11%
Cc1ccc(NNC(=O)Nc2ccc(Cl)cc2)nn1 | 79µM* | 4µM* | 13% | ? | -23%
